# Paper PMC7862700, “An all-to-all approach to the identification of sequence-specific readers for epigenetic DNA modifications on cytosine”
# Experiments:
# Experiment in all cases: DAPPL (digital affinity profiling via proximity ligation, sequencing); 10 mM Tris-HCl pH 7.5, 50 mM NaCl, 1 mM DTT, 4% glycerol, room temperature, 30 min; GST-TFs on glutathione beads, 16-mer random dsDNA library, 0.1% formaldehyde crosslink after washing; high values mean tight binding
# [1] = biological target: T1, FEV (Homo sapiens, UniProt Q99581 1-238); settings: protein: recombinant; tags: N-terminal GST; dsDNA, one strand shown
# T1 sequence: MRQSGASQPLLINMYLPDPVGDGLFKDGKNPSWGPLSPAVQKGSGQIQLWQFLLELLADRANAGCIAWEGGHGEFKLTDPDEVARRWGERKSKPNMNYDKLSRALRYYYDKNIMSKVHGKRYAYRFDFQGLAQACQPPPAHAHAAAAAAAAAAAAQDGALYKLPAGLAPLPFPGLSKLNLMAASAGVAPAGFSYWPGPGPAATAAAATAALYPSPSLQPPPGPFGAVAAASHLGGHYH
# Method in brief: (§1)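 Human transcription factors fused to GST were expressed in yeast, captured on glutathione beads, given DNA barcodes and pooled with a GST-only negative control. Pools were incubated with 200 nmole of a 16-mer random double-stranded DNA library in Tris/NaCl/DTT/glycerol buffer at room temperature for 30 min. They were then washed, crosslinked with 0.1% formaldehyde, proximity-ligated (BsaI/T4 ligase, 1 h, 37 °C), PCR-amplified and sequenced on an Illumina NextSeq500. Binding signal is each 6-mer's read frequency for a factor divided by its frequency for the GST control.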
# [2] = biological target: ETV5 (Homo sapiens, UniProt P41161 1-510); settings: protein: recombinant; tags: N-terminal GST; dsDNA, one strand shown
# Method in brief: as §1
# [3] = biological target: HSF1 (Homo sapiens, UniProt Q00613 1-529); settings: protein: recombinant; tags: N-terminal GST; chain copies: 3; dsDNA, one strand shown
# Method in brief: as §1
# [4] = biological target: T2, SPIC (Homo sapiens, UniProt Q8N5J4 1-248); settings: protein: recombinant; tags: N-terminal GST; dsDNA, one strand shown
# T2 sequence: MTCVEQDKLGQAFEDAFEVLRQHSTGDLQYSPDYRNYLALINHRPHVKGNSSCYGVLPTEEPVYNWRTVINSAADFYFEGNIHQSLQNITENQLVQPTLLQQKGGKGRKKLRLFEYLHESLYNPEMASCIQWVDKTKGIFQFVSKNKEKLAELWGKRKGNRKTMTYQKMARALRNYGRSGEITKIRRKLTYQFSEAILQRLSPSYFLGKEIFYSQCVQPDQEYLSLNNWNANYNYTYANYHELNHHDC
# Method in brief: as §1
# [5] = biological target: ELF4 (Homo sapiens, UniProt Q99607 1-663); settings: protein: recombinant; tags: N-terminal GST; dsDNA, one strand shown
# Method in brief: as §1
# [6] = biological target: T3, ELK4 (Homo sapiens, UniProt P28324-2 1-405); settings: protein: recombinant; tags: N-terminal GST; dsDNA, one strand shown
# T3 sequence: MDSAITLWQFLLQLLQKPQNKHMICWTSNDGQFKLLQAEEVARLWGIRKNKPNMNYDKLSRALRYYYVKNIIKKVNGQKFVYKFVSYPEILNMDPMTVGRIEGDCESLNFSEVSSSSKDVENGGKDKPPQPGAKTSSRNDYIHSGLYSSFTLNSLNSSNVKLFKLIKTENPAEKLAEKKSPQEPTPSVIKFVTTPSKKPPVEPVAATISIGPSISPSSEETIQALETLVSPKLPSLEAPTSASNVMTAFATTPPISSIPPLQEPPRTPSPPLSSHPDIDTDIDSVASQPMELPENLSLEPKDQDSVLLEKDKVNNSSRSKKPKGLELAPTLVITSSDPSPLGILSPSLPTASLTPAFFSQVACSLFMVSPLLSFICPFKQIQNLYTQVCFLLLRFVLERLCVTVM
# Method in brief: as §1
# [7] = biological target: T4, ETV2 (Homo sapiens, UniProt O00321 1-342); settings: protein: recombinant; tags: N-terminal GST; dsDNA, one strand shown
# T4 sequence: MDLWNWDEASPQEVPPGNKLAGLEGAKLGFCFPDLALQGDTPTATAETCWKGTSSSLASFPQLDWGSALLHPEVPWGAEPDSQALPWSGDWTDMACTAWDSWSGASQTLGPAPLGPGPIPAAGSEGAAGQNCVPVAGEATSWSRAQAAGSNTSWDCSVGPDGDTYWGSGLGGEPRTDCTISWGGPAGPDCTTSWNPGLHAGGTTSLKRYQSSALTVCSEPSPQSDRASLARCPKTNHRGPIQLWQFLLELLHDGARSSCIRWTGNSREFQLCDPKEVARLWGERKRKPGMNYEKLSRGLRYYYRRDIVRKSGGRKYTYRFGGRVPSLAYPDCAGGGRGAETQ
# Method in brief: as §1
# [8] = biological target: T5, ELF3 (Homo sapiens, UniProt P78545 1-371); settings: protein: recombinant; tags: N-terminal GST; dsDNA, one strand shown
# T5 sequence: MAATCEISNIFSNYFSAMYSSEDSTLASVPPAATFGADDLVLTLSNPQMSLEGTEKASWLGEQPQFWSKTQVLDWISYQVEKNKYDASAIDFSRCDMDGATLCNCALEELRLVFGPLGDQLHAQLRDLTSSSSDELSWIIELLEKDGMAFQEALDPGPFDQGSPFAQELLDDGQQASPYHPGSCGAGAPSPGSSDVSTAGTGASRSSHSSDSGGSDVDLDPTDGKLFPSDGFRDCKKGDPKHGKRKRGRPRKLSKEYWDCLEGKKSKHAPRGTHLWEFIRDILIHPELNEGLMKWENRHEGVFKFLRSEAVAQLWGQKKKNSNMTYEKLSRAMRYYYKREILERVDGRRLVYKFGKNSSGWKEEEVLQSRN
# Method in brief: as §1
# [9] = biological target: CRX (Homo sapiens, UniProt O43186 1-299); settings: protein: recombinant; tags: N-terminal GST; dsDNA, one strand shown
# Method in brief: as §1
# [10] = biological target: ETV1 (Homo sapiens, UniProt P50549 1-477); settings: protein: recombinant; tags: N-terminal GST; dsDNA, one strand shown
# Method in brief: as §1
# Chain of ETV1 (P50549 whole entry): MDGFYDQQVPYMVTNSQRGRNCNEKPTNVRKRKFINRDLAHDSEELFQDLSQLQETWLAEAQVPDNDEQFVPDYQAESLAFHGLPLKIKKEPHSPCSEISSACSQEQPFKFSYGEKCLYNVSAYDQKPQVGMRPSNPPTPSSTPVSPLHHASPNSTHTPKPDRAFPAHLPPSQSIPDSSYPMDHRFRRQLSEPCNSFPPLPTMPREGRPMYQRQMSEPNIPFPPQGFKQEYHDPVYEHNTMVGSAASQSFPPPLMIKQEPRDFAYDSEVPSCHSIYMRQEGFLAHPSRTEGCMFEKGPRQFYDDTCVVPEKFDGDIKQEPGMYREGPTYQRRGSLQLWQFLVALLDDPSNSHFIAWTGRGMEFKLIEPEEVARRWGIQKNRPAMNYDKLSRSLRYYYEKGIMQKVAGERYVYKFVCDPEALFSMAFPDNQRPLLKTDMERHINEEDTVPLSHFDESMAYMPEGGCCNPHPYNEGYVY
# Chain of CRX (O43186 whole entry): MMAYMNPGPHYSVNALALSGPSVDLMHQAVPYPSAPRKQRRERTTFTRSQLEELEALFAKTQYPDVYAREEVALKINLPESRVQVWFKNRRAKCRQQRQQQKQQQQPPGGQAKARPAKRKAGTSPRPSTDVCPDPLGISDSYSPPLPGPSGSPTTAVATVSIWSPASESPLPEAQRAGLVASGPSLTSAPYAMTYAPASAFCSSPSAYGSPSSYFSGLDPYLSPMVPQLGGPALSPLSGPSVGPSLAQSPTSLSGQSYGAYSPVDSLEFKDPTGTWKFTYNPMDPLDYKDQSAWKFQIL
# Chain of ELF4 (Q99607 whole entry): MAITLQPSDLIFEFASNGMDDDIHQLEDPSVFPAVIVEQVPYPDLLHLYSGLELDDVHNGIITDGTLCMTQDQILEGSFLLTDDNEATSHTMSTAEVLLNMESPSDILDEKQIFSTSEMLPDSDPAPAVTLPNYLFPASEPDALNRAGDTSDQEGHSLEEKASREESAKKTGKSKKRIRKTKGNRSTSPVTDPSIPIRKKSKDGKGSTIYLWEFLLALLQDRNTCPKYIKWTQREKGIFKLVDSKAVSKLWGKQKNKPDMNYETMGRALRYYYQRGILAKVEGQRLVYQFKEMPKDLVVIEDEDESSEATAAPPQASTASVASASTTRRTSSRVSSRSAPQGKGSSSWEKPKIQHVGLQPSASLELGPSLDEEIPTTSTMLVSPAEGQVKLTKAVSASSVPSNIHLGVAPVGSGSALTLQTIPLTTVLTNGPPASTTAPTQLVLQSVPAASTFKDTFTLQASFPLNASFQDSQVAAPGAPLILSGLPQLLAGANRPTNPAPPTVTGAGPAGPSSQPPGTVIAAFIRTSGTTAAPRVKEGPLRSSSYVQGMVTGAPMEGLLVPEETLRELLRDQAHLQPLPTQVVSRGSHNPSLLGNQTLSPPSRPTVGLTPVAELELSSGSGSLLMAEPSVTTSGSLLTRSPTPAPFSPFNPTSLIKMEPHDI
# Chain of ETV5 (P41161 whole entry): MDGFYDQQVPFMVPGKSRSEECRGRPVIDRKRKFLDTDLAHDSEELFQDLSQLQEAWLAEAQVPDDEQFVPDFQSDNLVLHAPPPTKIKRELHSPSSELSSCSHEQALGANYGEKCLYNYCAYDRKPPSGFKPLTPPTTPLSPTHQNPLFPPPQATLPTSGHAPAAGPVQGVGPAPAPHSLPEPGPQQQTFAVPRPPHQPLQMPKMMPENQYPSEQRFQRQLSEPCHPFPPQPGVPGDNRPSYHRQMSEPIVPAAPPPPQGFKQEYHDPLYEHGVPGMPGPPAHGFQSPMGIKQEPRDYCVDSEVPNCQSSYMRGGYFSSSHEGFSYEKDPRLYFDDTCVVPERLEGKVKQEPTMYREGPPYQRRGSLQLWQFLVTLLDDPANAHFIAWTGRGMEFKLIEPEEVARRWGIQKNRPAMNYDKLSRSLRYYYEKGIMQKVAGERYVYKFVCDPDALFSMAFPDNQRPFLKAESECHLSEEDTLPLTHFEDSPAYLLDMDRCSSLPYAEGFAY
# Chain of HSF1 (Q00613 whole entry): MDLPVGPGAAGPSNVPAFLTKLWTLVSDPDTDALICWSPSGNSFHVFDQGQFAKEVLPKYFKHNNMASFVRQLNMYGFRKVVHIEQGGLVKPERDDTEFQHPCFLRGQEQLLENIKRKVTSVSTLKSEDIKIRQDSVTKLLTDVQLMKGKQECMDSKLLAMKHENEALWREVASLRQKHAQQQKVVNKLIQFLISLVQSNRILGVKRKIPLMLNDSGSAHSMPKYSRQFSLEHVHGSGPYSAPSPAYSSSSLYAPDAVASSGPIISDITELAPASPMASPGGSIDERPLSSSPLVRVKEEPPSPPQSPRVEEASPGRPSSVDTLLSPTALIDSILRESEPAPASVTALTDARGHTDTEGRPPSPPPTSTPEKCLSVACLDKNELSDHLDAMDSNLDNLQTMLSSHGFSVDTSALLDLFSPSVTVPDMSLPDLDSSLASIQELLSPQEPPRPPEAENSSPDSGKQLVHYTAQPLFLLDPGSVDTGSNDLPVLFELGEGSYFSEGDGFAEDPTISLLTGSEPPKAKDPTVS
sequence,measurement,setting,value
CTATTT,binding signal,[1],"1.68 fold enrichment (6-mer frequency, TF over GST control)"
same,binding signal,[2],"1.64 fold enrichment (6-mer frequency, TF over GST control)"
same,binding signal,[3],"1.45 fold enrichment (6-mer frequency, TF over GST control)"
same,binding signal,[4],"2.07 fold enrichment (6-mer frequency, TF over GST control)"
same,binding signal,[5],"1.69 fold enrichment (6-mer frequency, TF over GST control)"
same,binding signal,[6],"1.88 fold enrichment (6-mer frequency, TF over GST control)"
same,binding signal,[7],"1.68 fold enrichment (6-mer frequency, TF over GST control)"
same,binding signal,[8],"2.07 fold enrichment (6-mer frequency, TF over GST control)"
same,binding signal,[9],"1.64 fold enrichment (6-mer frequency, TF over GST control)"
same,binding signal,[10],"1.74 fold enrichment (6-mer frequency, TF over GST control)"
